Assay results reported in PubChem BioAssay (NCI).
About 79,000 compounds went through this panel and 15% of them were active in at least one assay; those are over-represented in the sample as a whole. A number with no mark means an inactive call. Activity calls are given as the source filed them. No stated cut-off is given here; in the data, active means growth inhibition above about 70%; inactive means the rest.

Experiment: NCI Yeast Anticancer Drug Screen. Data for the sgs1 mgt1 strain (AID 161);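 further: 0% = growth of cultures given vehicle only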
Conditions: S. cerevisiae sgs1 mgt1 strain, at 50.0 µM (retest, dose inferred, filed as 5.0), stronger effect = higher value
Procedure, shortened: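 Inhibition of yeast growth, normalised to vehicle-treated controls, is reported for a strain bearing genetic alterations in DNA damage repair.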

SMILES	growth inhibition
COC(=O)C1C(c2ccccc2)=N[C@@H](c2ccccc2)[C@H]1C(=O)OC (stereo not given in full)	3%
CCCCCCCCCC(C)CC(=O)NCCCN(C)CCCCN(C)C (stereo not given) (tested in a mixture with another compound)	93% (active)
Cc1ccc(N=C2SC(=S)N(CCC[N+](C)(C)C)C2=Nc2ccc(C)cc2)cc1	99% (active)
N#CSc1ccc(O)c2ccccc12	98% (active)
CCCCCC1OC(CCCCC)OC(CCCCC)O1 (stereo not given)	7%
ClC1(c2ccccc2)c2ccccc2-c2ccccc21	98% (active)
CCN(CC)c1ccc(NC(CC(O)c2ccccc2)c2ccccc2)cc1 (stereo not given)	5%
CCCCCCC[n+]1ccc(C(=O)c2ccccc2)cc1	100% (active)
O=c1[nH][nH]c(=O)c2c1nc(SCc1ccccc1)n2Cc1ccccc1	2%
CCOC(=O)C(NNc1ccccc1)C(c1ccccc1)[P+](c1ccccc1)(c1ccccc1)c1ccccc1 (stereo not given)	99% (active)
CC(C)/C=C1\CCC(CN2CCOCC2)C1=O (stereo not given)	44%
CCc1cc2nc3c(=O)[nH]c(=O)nc-3n(CCN(CCO)CCO)c2cc1CC	15%
c1ccc2c(c1)OCC(CN1CCN(CC3COc4ccccc4O3)CC1)O2 (stereo not given)	55%
CNC(C)C(=O)c1ccc2ccc3ccccc3c2c1 (stereo not given)	34%
O=[N+]([O-])c1ccc(N=C(Cl)C(Cl)(c2ccccc2)c2ccccc2)cc1	98% (active)
O=[N+]([O-])c1ccc2c(c1)Cc1cc(Cl)ccc1-2	-2%
CCCCCCOC(=O)Nc1ccc(S(=O)(=O)N2CCCCC2)cc1	66%
CCCCCCCCCCCOc1cccc(N2C(N)=NC(N)=NC2(C)C)c1	96% (active)
O=Nc1c(NO)c2ccccc2c2ccccc12	93% (active)
CCCCCCCCCCCCCCCCOS(=O)(=O)O	100% (active)

SMILES	growth inhibition
CCCCCCCCCCCCCCCCCC[N+](C)(C)Cc1ccc(C[N+](C)(C)CCCCCCCCCCCCCCCCCC)cc1	51%
NNc1ccc2ccccc2n1	99% (active)
Cc1cc(NC(=S)SCc2ccc(F)cc2)c([N+](=O)[O-])cc1C	99% (active)
COC(=O)/C(=C\c1cn(C(C)=O)c2ccccc12)P(=O)(OC)OC	51%
O=C(Nc1ccccc1)c1ccccc1O	87% (active)
CC(=O)c1c2c(cc3c1CC1(Cc4ccccc4C1=O)C3)CCC2 (stereo not given)	87% (active)
CC(=O)c1c(-c2ccco2)c(C#N)c(=S)n(C2OC(CO)C(O)C(O)C2O)c1-c1ccccc1 (stereo not given)	44%
CC1(C)OC2C(CO)OC(n3ncc(=S)[nH]c3=O)C2O1 (stereo not given)	45%
C=C(C)C1CC/C(C)=C/CCC2(C)OC2CC/C(CO)=C\C1O (stereo not given)	95% (active)
CC(C)CCSc1ncnc2nc[nH]c12	1%
COC(=O)C1(Cc2ccc3c(c2)CCC3)Cc2ccc3c(c2C1O)CCC3 (stereo not given)	97% (active)
Nc1ccc(C(=O)NN2C(=O)C(Cl)C2c2cc(Br)cc(Br)c2O)cc1 (stereo not given)	91% (active)
COc1ccc(SC2=C(N(C)C(C)=O)C(=O)c3ccccc3C2=O)cc1	100% (active)
O=[N+]([O-])c1ccc(N/N=C/CCCCCCCCCCBr)c([N+](=O)[O-])c1	0%
O=C(c1ccccc1)c1cccc2ccccc12	30%
O=S1(=O)CCc2ccccc2C(Br)C1Br (stereo not given)	12%
CC(/C=N/NS(=O)(=O)c1ccc(C)cc1)=C(c1ccccc1)c1ccccc1	96% (active)
Cc1cc(CC(O)(C(F)(F)F)C(F)(F)F)cc(CC(O)(C(F)(F)F)C(F)(F)F)n1	98% (active)
O=S(=O)(c1cc(Cl)c(Cl)cc1Cl)N(CCCCCN(S(=O)(=O)c1cc(Cl)c(Cl)cc1Cl)S(=O)(=O)c1cc(Cl)c(Cl)cc1Cl)S(=O)(=O)c1cc(Cl)c(Cl)cc1Cl	-23%
O=c1cc(-c2ccccc2)oc2ccc(-c3ccc4oc(-c5ccccc5)cc(=O)c4c3)cc12	82% (active)

Same assay, conditions: S. cerevisiae sgs1 mgt1 strain, at 50.0 µM, stronger effect = higher value

SMILES	growth inhibition
COC(=O)C1C(c2ccccc2)=N[C@@H](c2ccccc2)[C@H]1C(=O)OC (stereo not given in full)	17.1%
CCCCCCCCCC(C)CC(=O)NCCCN(C)CCCCN(C)C (stereo not given) (tested in a mixture with another compound)	87% (active)
Cc1ccc(N=C2SC(=S)N(CCC[N+](C)(C)C)C2=Nc2ccc(C)cc2)cc1	99.5% (active)
N#CSc1ccc(O)c2ccccc12	91.7% (active)
CCCCCC1OC(CCCCC)OC(CCCCC)O1 (stereo not given)	16.3%
ClC1(c2ccccc2)c2ccccc2-c2ccccc21	83.9% (active)
CCN(CC)c1ccc(NC(CC(O)c2ccccc2)c2ccccc2)cc1 (stereo not given)	-0.8%
CCCCCCC[n+]1ccc(C(=O)c2ccccc2)cc1	99.5% (active)
O=c1[nH][nH]c(=O)c2c1nc(SCc1ccccc1)n2Cc1ccccc1	1.25%
CCOC(=O)C(NNc1ccccc1)C(c1ccccc1)[P+](c1ccccc1)(c1ccccc1)c1ccccc1 (stereo not given)	99.7% (active)
CC(C)/C=C1\CCC(CN2CCOCC2)C1=O (stereo not given)	48.7%
CCc1cc2nc3c(=O)[nH]c(=O)nc-3n(CCN(CCO)CCO)c2cc1CC	55%
c1ccc2c(c1)OCC(CN1CCN(CC3COc4ccccc4O3)CC1)O2 (stereo not given)	77.7% (active)
CNC(C)C(=O)c1ccc2ccc3ccccc3c2c1 (stereo not given)	58.9%
O=[N+]([O-])c1ccc(N=C(Cl)C(Cl)(c2ccccc2)c2ccccc2)cc1	97% (active)
O=[N+]([O-])c1ccc2c(c1)Cc1cc(Cl)ccc1-2	-11.4%
CCCCCCOC(=O)Nc1ccc(S(=O)(=O)N2CCCCC2)cc1	50.5%
CCCCCCCCCCCOc1cccc(N2C(N)=NC(N)=NC2(C)C)c1	98.6% (active)
O=Nc1c(NO)c2ccccc2c2ccccc12	97.8% (active)
CCCCCCCCCCCCCCCCOS(=O)(=O)O	98.8% (active)

SMILES	growth inhibition
CCCCCCCCCCCCCCCCCC[N+](C)(C)Cc1ccc(C[N+](C)(C)CCCCCCCCCCCCCCCCCC)cc1	71.3% (active)
NNc1ccc2ccccc2n1	46.2%
Cc1cc(NC(=S)SCc2ccc(F)cc2)c([N+](=O)[O-])cc1C	98.5% (active)
COC(=O)/C(=C\c1cn(C(C)=O)c2ccccc12)P(=O)(OC)OC	70.8% (active)
O=C(Nc1ccccc1)c1ccccc1O	92.6% (active)
CC(=O)c1c2c(cc3c1CC1(Cc4ccccc4C1=O)C3)CCC2 (stereo not given)	60%
CC(=O)c1c(-c2ccco2)c(C#N)c(=S)n(C2OC(CO)C(O)C(O)C2O)c1-c1ccccc1 (stereo not given)	58.5%
CC1(C)OC2C(CO)OC(n3ncc(=S)[nH]c3=O)C2O1 (stereo not given)	-1.45%
C=C(C)C1CC/C(C)=C/CCC2(C)OC2CC/C(CO)=C\C1O (stereo not given)	93% (active)
CC(C)CCSc1ncnc2nc[nH]c12	63%
COC(=O)C1(Cc2ccc3c(c2)CCC3)Cc2ccc3c(c2C1O)CCC3 (stereo not given)	89.9% (active)
Nc1ccc(C(=O)NN2C(=O)C(Cl)C2c2cc(Br)cc(Br)c2O)cc1 (stereo not given)	93.7% (active)
COc1ccc(SC2=C(N(C)C(C)=O)C(=O)c3ccccc3C2=O)cc1	99.7% (active)
O=[N+]([O-])c1ccc(N/N=C/CCCCCCCCCCBr)c([N+](=O)[O-])c1	2.4%
O=C(c1ccccc1)c1cccc2ccccc12	52.2%
O=S1(=O)CCc2ccccc2C(Br)C1Br (stereo not given)	99.5% (active)
CC(/C=N/NS(=O)(=O)c1ccc(C)cc1)=C(c1ccccc1)c1ccccc1	82.5% (active)
Cc1cc(CC(O)(C(F)(F)F)C(F)(F)F)cc(CC(O)(C(F)(F)F)C(F)(F)F)n1	98.2% (active)
O=S(=O)(c1cc(Cl)c(Cl)cc1Cl)N(CCCCCN(S(=O)(=O)c1cc(Cl)c(Cl)cc1Cl)S(=O)(=O)c1cc(Cl)c(Cl)cc1Cl)S(=O)(=O)c1cc(Cl)c(Cl)cc1Cl	97.1% (active)
O=c1cc(-c2ccccc2)oc2ccc(-c3ccc4oc(-c5ccccc5)cc(=O)c4c3)cc12	31.7%
